In the library only some 18% were active in any assay of this set; here they are far more common.
TGFb inhibitor: blocks TGF-b signaling; HepG2 CAGA-GFP TGF-b/SMAD3 reporter, GFP fluorescence, 18 h; TGF-beta stimulated, 500 pg/mL final; Potency, µM (series often up to 46.1 µM), hits mostly inhibitors; 410,000 tested, 1.2% active; AID 588855; also: nearly all actives have a fitted effect of over 65% in size
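HEPG2 CAGA-GFP, 1000 cells/well; 2 h settle, 37 C; cpd via pin tool; TGF-b 500 pg/mL final; 18 h, 37 C; GFP imaging ex488/em500-530; %Activity normalised to -TGF-b and +DMSO controls; CRC fit, curve class.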
IL1B secr inh: blocks inflammasome-driven IL-1 beta release; 360,000 tested, 4.7% active; THP-1 LPS/ATP IL-1B secretion, AlphaLISA, 16 h; stronger effect = lower value; activity change, % at 57.5 µM; AID 743279; in the data active = activity change below about -50%; inconclusive = mostly about -30% to -49%
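Secreted IL-1B measured by AlphaLISA bead assay after 16 h compound exposure of THP-1 cells; compounds (final up to 57.5 uM) added 1 h before LPS (250 ng/mL) and ATP (1.25 mM) stimulation; lower signal means less secretion.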
TDP1 inh: TDP1 (human) enzyme inhibition; AID 485290; Potency, µM (highest dose often 130 µM), usual class: inhibitors; recombinant TDP1, AlphaScreen DNA substrate cleavage; 350,000 tested, 0.28% active; also: nearly all actives have a fitted effect of over 40% in size
Target sequence (Q9NUW8 whole entry, looked up): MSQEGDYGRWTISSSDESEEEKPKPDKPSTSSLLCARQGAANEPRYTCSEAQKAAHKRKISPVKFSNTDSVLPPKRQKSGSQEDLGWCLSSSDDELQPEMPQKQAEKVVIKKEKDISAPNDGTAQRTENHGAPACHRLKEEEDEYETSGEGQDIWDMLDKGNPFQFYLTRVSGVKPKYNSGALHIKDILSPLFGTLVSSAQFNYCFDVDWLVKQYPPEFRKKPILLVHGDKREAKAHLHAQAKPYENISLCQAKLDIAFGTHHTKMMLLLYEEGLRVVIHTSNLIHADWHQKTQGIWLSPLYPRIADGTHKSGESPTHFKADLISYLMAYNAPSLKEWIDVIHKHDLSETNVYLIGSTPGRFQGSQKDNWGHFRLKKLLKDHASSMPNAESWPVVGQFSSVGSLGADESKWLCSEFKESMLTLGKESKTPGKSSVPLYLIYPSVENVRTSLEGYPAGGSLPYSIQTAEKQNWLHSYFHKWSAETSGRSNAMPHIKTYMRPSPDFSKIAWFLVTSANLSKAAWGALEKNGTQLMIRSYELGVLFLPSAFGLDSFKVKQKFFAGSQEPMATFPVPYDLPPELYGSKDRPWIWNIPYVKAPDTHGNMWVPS
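Here, a 5' biotin and 3' phosphotyrosine-FITC DNA oligonucleotide reports Tdp1 activity: intact substrate bridges AlphaScreen beads, while cleavage leaves a 3' phosphate and drops signal. All incubations at room temperature.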
DT40 TDP1 CPT: DT40-hTDP1 cell growth loss with CPT; chicken DT40 Tdp1-/-;hTDP1 cells + 20 nM CPT, ATP luminescence, 48 h; Potency, µM (highest dose often 46.2 µM), hits mostly inhibitors; 420,000 tested, 12% active; AID 686979; also: nearly all actives have a fitted effect of over 55% in size
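Cell growth measured by CellTiter-Glo luminescence after a minimum 48 h, 37 C compound exposure with 20 nM CPT in Tdp1-knockout DT40 cells stably expressing hTDP1, seeded 400/well; qHTS titration format.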
DT40 TDP1 no CPT: qHTS for Inhibitors of human tyrosyl-DNA phosphodiesterase 1 (TDP1): qHTS in cells in absence of CPT. Potency, µM (doses to about 46.2 µM), usual class: inhibitors. AID 686978, 2013. 420,000 tested, 15% active. DT40 Tdp1-/- hTDP1 cells, no CPT, ATP luminescence, 48 h; also: nearly all actives have a fitted effect of over 55% in size
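Seeded 400 DT40-hTDP1 cells/well (vehicle DMSO, no 20 nM CPT); pinned compounds; ≥48 hr at 37 °C; CellTiter-Glo luminescence as viability measure.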
HepG2 tox-1: counter-screen for TGF-b inhibitors: cytotoxicity in HepG2 cells; Potency, µM (highest dose often 46.1 µM), usual class: cytotoxic; AID 588856; HepG2 CAGA-GFP viability, ATP luminescence, 18 h; 410,000 tested, 0.76% active
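CellTiter-Glo luminescence gave cytotoxicity after 18 hours at 37 degrees C. The cells were HepG2 CAGA-GFP in 1% FBS DMEM, stimulated with 500 pg/mL TGF-beta after compound addition. %Activity was normalised to no-cell wells (complete cell-killing) and DMSO (no toxicity), and curves were fitted and classified.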
TGFb CAGA inh: confirmation of TGF-b signaling inhibitors in HepG2 reporter cells; shares compounds with TGFb inhibitor; HepG2 CAGA-GFP TGF-b reporter, GFP fluorescence, 18 h; cells stimulated with TGF-beta, 500 pg/mL; Potency, µM (titrated, usually from 46.1 µM), actives largely listed as inhibitors; 1,600 tested, 63% active; AID 720534; also: nearly all actives have a fitted effect of over 65% in size
HepG2 tox-2: toxic to HepG2 cells in TGF-b counterscreen; shares compounds with TGFb inhibitor; HepG2 CAGA-GFP viability, ATP luminescence, 18 h; cells stimulated with TGF-beta, 500 pg/mL; Potency, µM (doses to about 46.1 µM), usual class: inhibitors; 1,600 tested, 27% active; also: nearly all actives have a fitted effect of over 70% in size
CCL64 TGFb inh: blocks TGF-b signaling in CCL64 reporter cells | shares compounds with TGFb inhibitor | CCL64 CAGA-GFP reporter, TGF-b stimulated, GFP fluorescence, 18 h | Potency, µM (series often up to 46.1 µM), hits mostly inhibitors | 1,600 tested, 41% active; also: nearly all actives have a fitted effect of over 65% in size
COP TGFb inh: blocks TGF-b signaling in HepG2 COP reporter; 1,600 tested, 3% active; AID 720537; shares compounds with TGFb inhibitor; Potency, µM (doses to about 46.1 µM), actives largely listed as inhibitors; HepG2 COP-GFP TGF-b reporter, GFP fluorescence, 18 h; cells stimulated by added recombinant TGF-beta; also: nearly all actives have a fitted effect of over 70% in size
Large screens that a line does not name were inactive (follow-up assays come after a bar, where shown). Unless noted, calls follow the shape of the dose curve; as a rule, active = well fitted curve in the direction sought with a large enough effect; inconclusive = small, poorly fitted or top-dose-only effect, or another doubt; inactive = no such curve, though single readings can be large; an effect the other way counts as inactive or inconclusive.

CCc1ccc([C@H]2[C@@H]3C(=O)C[C@@H]4C(=O)NC(=O)[C@@H]4[C@@H]3CN2S(=O)(=O)c2ccc(C)cc2)cc1	none (no result: TDP1 inh)
Cc1ccc(NC(=O)c2cc3c(s2)CCCC3)cc1S(=O)(=O)Nc1ccccc1Cl	TGFb inhibitor 10µM, DT40 TDP1 CPT 16µM, DT40 TDP1 no CPT 23µM | TGFb CAGA inh 10µM | HepG2 tox-2 inconclusive | CCL64 TGFb inh inconclusive | COP TGFb inh inactive
O=C(Nc1ccc(N2CCCCC2)c(S(=O)(=O)Nc2ccccc2Cl)c1)c1cccnc1	TGFb inhibitor 13µM, IL1B secr inh inconclusive, DT40 TDP1 no CPT inconclusive | TGFb CAGA inh inconclusive | HepG2 tox-2 inconclusive | CCL64 TGFb inh inconclusive | COP TGFb inh inactive
CCn1c(=O)c(C(=O)NNC(=O)c2ccccc2Cl)c(O)c2ccccc21	DT40 TDP1 CPT inconclusive, DT40 TDP1 no CPT inconclusive
CCN1C(=O)C(CC(=O)Nc2ccc(OC)cc2)N(Cc2ccc(OC)c(OC)c2)C1=S (centres undefined)	DT40 TDP1 no CPT inconclusive
Nc1cc2[nH]c(=O)c3ccccc3c2cc1Br	TGFb inhibitor 0.32µM (no result: TDP1 inh) | TGFb CAGA inh inconclusive | HepG2 tox-2 1.5µM | CCL64 TGFb inh inactive | COP TGFb inh inactive
CCOc1ccc(-c2noc(CCCC(=O)NC3CCCC3)n2)cc1OC	none
O=C(Nc1nncs1)C1CC(=O)N(C2CCCC2)C1 (centres undefined)	none
COc1ccc(-n2c(SCC(=O)Nc3ccc4c(c3)OCO4)nc3ccccc3c2=O)cc1	DT40 TDP1 CPT inconclusive
CCOc1cccc(C(=O)Nc2ccc(-c3nc4cc(C)cc(C)c4o3)cc2)c1	none (no result: IL1B secr inh, TDP1 inh)
CCCCCC(=O)NNC(=O)c1c(O)c2ccccc2n(CC)c1=O	DT40 TDP1 CPT inconclusive, DT40 TDP1 no CPT inconclusive
O=[N+]([O-])c1cc(Cl)ccc1N1CCN(c2ccccc2O)CC1	TGFb inhibitor 7.1µM, IL1B secr inh -96, DT40 TDP1 no CPT inconclusive | TGFb CAGA inh inconclusive | HepG2 tox-2 inactive | CCL64 TGFb inh inactive | COP TGFb inh inactive
COc1ccc(C2C3=C(N=CN(CCN4CCOCC4)C3N)Oc3ccccc32)cc1OC (centres undefined)	none (no result: TGFb inhibitor, IL1B secr inh, DT40 TDP1 CPT, DT40 TDP1 no CPT, HepG2 tox-1)
COc1ccc(OC)c(CN2CCCC(C(=O)c3ccccc3SC)C2)c1 (centres undefined)	TGFb inhibitor inconclusive, IL1B secr inh -68, DT40 TDP1 CPT 13µM, DT40 TDP1 no CPT 9.2µM | TGFb CAGA inh inconclusive | HepG2 tox-2 inconclusive | CCL64 TGFb inh inconclusive | COP TGFb inh inactive
C=CCC[C@@H](Cc1ccc(F)cc1)C(=O)OC[C@@H](NC(=O)[C@@H](CC=C)CC(=O)N(CCO)Cc1ccccc1)c1ccccc1	TGFb inhibitor 11µM, IL1B secr inh -67, DT40 TDP1 CPT 15µM, DT40 TDP1 no CPT 26µM | TGFb CAGA inh 15µM | HepG2 tox-2 inactive | CCL64 TGFb inh inconclusive | COP TGFb inh inactive
Cc1ccc(CNC(=O)CN2C(=O)COc3ccc(S(=O)(=O)Nc4ccccc4)cc32)cc1	TGFb inhibitor inconclusive, DT40 TDP1 CPT inconclusive, DT40 TDP1 no CPT inconclusive (no result: IL1B secr inh)
CCOc1ccc(S(=O)(=O)N2CCN(C(=S)NCc3ccco3)CC2)cc1	TGFb inhibitor 8.9µM, DT40 TDP1 no CPT inconclusive | TGFb CAGA inh inconclusive | HepG2 tox-2 inactive | CCL64 TGFb inh inconclusive | COP TGFb inh inactive
Cc1ccc(N2CCN(C(=O)c3cc(C(=O)c4ccccc4C)c[nH]3)CC2)c(C)c1	TGFb inhibitor 18µM, IL1B secr inh inconclusive, DT40 TDP1 CPT inconclusive, DT40 TDP1 no CPT 23µM | TGFb CAGA inh 6.5µM | HepG2 tox-2 inactive | CCL64 TGFb inh inconclusive | COP TGFb inh inactive
CN(C)C(=O)c1cccc(-c2cc(NC=O)c3ncc(-c4ccc(F)cc4)n3c2)c1	TGFb inhibitor 8.9µM, DT40 TDP1 CPT inconclusive, DT40 TDP1 no CPT 16µM (no result: TDP1 inh) | TGFb CAGA inh 5.2µM | HepG2 tox-2 inactive | CCL64 TGFb inh inconclusive | COP TGFb inh inactive
O=C(Cc1ccccc1)Nc1cccc(N2CCCC2)c1	DT40 TDP1 CPT inconclusive, DT40 TDP1 no CPT inconclusive
C[C@H](NC(=O)c1nc[nH]c1C(=O)NCCCCCNC(=O)OC(C)(C)C)C(=O)OC(C)(C)C	TGFb inhibitor inconclusive, DT40 TDP1 CPT 18µM, DT40 TDP1 no CPT 16µM | TGFb CAGA inh inactive | HepG2 tox-2 inactive | CCL64 TGFb inh inconclusive | COP TGFb inh inactive
